This is an account of results in PubChem BioAssay (NCI).

The panel holds about 83,000 compounds, 20% with a hit somewhere; the sample as a whole holds those more often.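 In brief: 96-well plates, 48 h treatment, single concentration, percent growth endpoint.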 A number with no mark means an inactive call. The source made the active and inactive calls. The calls were made as follows: active = growth percent below 10; inactive = the rest.

Test systems include SR leukemia; RPMI-8226 leukemia; OVCAR-8 ovarian; OVCAR-5 ovarian; OVCAR-4 ovarian; SK-OV-3 ovarian; IGROV1 ovarian; OVCAR-3 ovarian; HS 578T breast; NCI/ADR-RES ovarian.
Assay in all cases: NCI-60 one-dose screen, 48 h (100 = growth as untreated, 0 = no growth, -100 = all killed)
Holding throughout (details): 10 µM unless noted

`CC(=O)c1ccccc1NC(=O)C(C)(c1ccccc1)c1ccccc1`: the growth with SR leukemia is 65.9%; in the test with RPMI-8226 leukemia, 57.3%; in the test with OVCAR-8 ovarian, 90.2%; in the test with OVCAR-5 ovarian, 91.3%; in the test with OVCAR-4 ovarian it was 97.9%; with SK-OV-3 ovarian, 103%. For the same compound, the growth was 101% in the test on IGROV1 ovarian, 103% in the test on OVCAR-3 ovarian, 34.3% in the test with HS 578T breast and 63.8% in the test with NCI/ADR-RES ovarian.
On to `CCCCCN(CCCCC)CCCNc1c2c(nc3ccc(Cl)cc13)CCCC2`, for which the growth in the test with SR leukemia was 0.527% (active); in the test on RPMI-8226 leukemia it was 4.62% (active); with OVCAR-8 ovarian, 37.5%; in the test with OVCAR-5 ovarian, 41.2%; with OVCAR-4 ovarian it was 17.6%; in the test on SK-OV-3 ovarian, 66.6%. The growth in the test with IGROV1 ovarian was 17.5%; in the test with OVCAR-3 ovarian, 58.1%; with HS 578T breast, 71.6%; in the test with NCI/ADR-RES ovarian it was 48.9%.
With `COc1cc(C2=NN(C=O)C(c3cccc(Nc4ccnc5cc(Cl)ccc45)c3)C2)cc(OC)c1OC` (configuration not stated), the growth was 9.32% (active) with SR leukemia; 53.7% in the test on RPMI-8226 leukemia; 70% in the test on OVCAR-8 ovarian; 94.2% in the test on OVCAR-5 ovarian; 69.3% in the test on OVCAR-4 ovarian; 80.5% with SK-OV-3 ovarian. Moreover, the growth in the test with IGROV1 ovarian was 102%; in the test on OVCAR-3 ovarian, 85.2%; in the test with NCI/ADR-RES ovarian, 65.5%.
For `COc1cc(/C=C2\CN(C)CC3=C2Nc2nc(SC)[nH]c(=O)c2C3c2cc(OC)c(OC)c(OC)c2)cc(OC)c1OC` (configuration not stated), the growth with SR leukemia is -2.83% (active); in the test on RPMI-8226 leukemia, 8.36% (active); in the test with OVCAR-8 ovarian, 1.09% (active); with OVCAR-5 ovarian, 101%; with OVCAR-4 ovarian, 75.9%; in the test on SK-OV-3 ovarian, 87.9%. The growth in the test with IGROV1 ovarian is 30.8%; with OVCAR-3 ovarian it was 15.7%; in the test with HS 578T breast it was 36.3%; in the test with NCI/ADR-RES ovarian, -7.05% (active).
For the compound `CCCc1n(Cc2ccc3ccccc3c2)cc[n+]1Cc1ccc2ccccc2c1`, the growth was -38.1% (active) in the test with SR leukemia; -22.2% (active) in the test with RPMI-8226 leukemia; -10.6% (active) with OVCAR-8 ovarian; 9.11% (active) with OVCAR-5 ovarian; 9.35% (active) with OVCAR-4 ovarian; 6.89% (active) in the test with SK-OV-3 ovarian. For the same compound, the figures for the growth in the test on IGROV1 ovarian, in the test on OVCAR-3 ovarian and with NCI/ADR-RES ovarian were -54.2% (active), -55.6% (active) and 89.2%, respectively.
As for `CCOc1nc(-c2ccco2)n2nc(-c3ccco3)cc2n1`, the growth in the test with SR leukemia was 123%; in the test on RPMI-8226 leukemia, 84.4%; with OVCAR-8 ovarian it was 97%; in the test with OVCAR-5 ovarian, 108%; in the test on OVCAR-4 ovarian, 87.2%; in the test on SK-OV-3 ovarian it was 110%. Also, the growth in the test on IGROV1 ovarian was 106%; in the test with OVCAR-3 ovarian, 122%; in the test with HS 578T breast, 95.7%; in the test with NCI/ADR-RES ovarian, 99.5%.
Regarding `Cc1[nH]ccc2cc3nc4ccccc4c3cc12`, the growth with SR leukemia is 3.33% (active); with RPMI-8226 leukemia it was 15.9%; with OVCAR-8 ovarian it was 20.6%; in the test with OVCAR-5 ovarian it was 42%; with OVCAR-4 ovarian it was 38.4%; in the test on SK-OV-3 ovarian it was 34.7%. The growth was 23.6% in the test on IGROV1 ovarian, 41.6% in the test on OVCAR-3 ovarian, 55.3% in the test on HS 578T breast and 24.9% in the test on NCI/ADR-RES ovarian.
For the compound `O=C(CNC(=O)c1cccc2ccccc12)Nc1ccccc1Oc1cccc(O)c1`, the growth is 18.7% [5 µM] in the test on SR leukemia; 25.9% [5 µM] in the test with RPMI-8226 leukemia; 15.3% [5 µM] in the test on OVCAR-8 ovarian; 39.9% [5 µM] in the test on OVCAR-5 ovarian; 59.1% [5 µM] in the test on OVCAR-4 ovarian; 7.7% [5 µM] (active) in the test on SK-OV-3 ovarian. The figures for the growth in the test on IGROV1 ovarian, in the test on OVCAR-3 ovarian and in the test with NCI/ADR-RES ovarian were 42.9% [5 µM], -10.8% [5 µM] (active) and 13% [5 µM], respectively.
Turning to `Cc1cc2c(cc1C)[n+](Cc1ccc3ccccc3c1)cn2Cc1ccc2ccccc2c1`, the growth with SR leukemia is -50.6% (active); with RPMI-8226 leukemia it was -49.6% (active); in the test on OVCAR-8 ovarian it was -79% (active); in the test with OVCAR-5 ovarian, -87.1% (active); with OVCAR-4 ovarian, -76% (active); in the test on SK-OV-3 ovarian, -27% (active). Further, the growth is -84.9% (active) in the test on IGROV1 ovarian, -94.2% (active) with OVCAR-3 ovarian and 80.7% with NCI/ADR-RES ovarian.
On to `COc1ccc(Oc2ccccc2NC(=O)CNC(=O)c2cccc3ccccc23)cc1`, for which the growth was 23.7% [5 µM] in the test on SR leukemia; 27.4% [5 µM] with RPMI-8226 leukemia; 17% [5 µM] in the test with OVCAR-8 ovarian; 40.9% [5 µM] in the test on OVCAR-5 ovarian; 67.2% [5 µM] in the test on OVCAR-4 ovarian; 20.4% [5 µM] in the test with SK-OV-3 ovarian. The growth in the test on IGROV1 ovarian is 33% [5 µM]; in the test with OVCAR-3 ovarian, -16.6% [5 µM] (active); in the test with NCI/ADR-RES ovarian it was 15.3% [5 µM].
As to `COc1ccc(C2=NN(C=O)C(c3cccc(Nc4ccnc5cc(Cl)ccc45)c3)C2)cc1` (configuration not stated), the growth in the test with SR leukemia is 12.6%; in the test with RPMI-8226 leukemia, 23.2%; in the test with OVCAR-8 ovarian, 17%; with OVCAR-5 ovarian, 51.5%; in the test with OVCAR-4 ovarian, 40.1%; in the test on SK-OV-3 ovarian it was 20.6%. Besides, the growth in the test with IGROV1 ovarian is 44.1%; in the test with OVCAR-3 ovarian, 13.8%; with NCI/ADR-RES ovarian, 10.8%.
Turning to `FC(F)(F)c1ccc(-c2cnc(-c3nn[nH]n3)nc2NC2CCCCCC2)cc1`, the growth is 15.1% [50 µM] in the test on SR leukemia; 34.5% [50 µM] in the test on RPMI-8226 leukemia; 42.4% [50 µM] with OVCAR-8 ovarian; 101% [50 µM] in the test on OVCAR-5 ovarian; 60.8% [50 µM] in the test with OVCAR-4 ovarian; 86.1% [50 µM] in the test with SK-OV-3 ovarian. Further, the growth with IGROV1 ovarian was 52.7% [50 µM]; in the test on OVCAR-3 ovarian it was 31% [50 µM]; in the test with NCI/ADR-RES ovarian, 30.8% [50 µM].
Regarding `O=CN1N=C(c2ccc(Cl)cc2)CC1c1cccc(Nc2ccnc3cc(Cl)ccc23)c1` (configuration not stated), the growth is 1.88% (active) in the test with SR leukemia; 13.4% with RPMI-8226 leukemia; 12.6% in the test on OVCAR-8 ovarian; 34.6% in the test with OVCAR-5 ovarian; 29.2% with OVCAR-4 ovarian; 19.2% in the test with SK-OV-3 ovarian. Moreover, the growth with IGROV1 ovarian was 34.4%; in the test with OVCAR-3 ovarian, 16.3%; in the test on NCI/ADR-RES ovarian, 2.47% (active).
